FAK inh = FAK (human) kinase inhibition | hit rate 0.84% among 97,000 | Q05397 | inhibition, %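 (tested at 7 µM)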 | biochemical FAK kinase activity assay;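 also: 0% = DMSO and 100% = reference compound high control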
DAT uptake mod = human DAT dopamine uptake with cocaine, either direction. B-score at 10 µM. LLC-PK1 hDAT cells, [14C]-dopamine uptake with cocaine IC80; actives deviate in either direction. hit rate 1.3% among 110,000;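 active = Z score or B-score, a plate-position-corrected score, falls beyond the plate's 99.7% confidence bounds, in either direction; inactive = both scores lie inside the 99.7% bounds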;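 also: scored against the spread of the other compound wells on the same plate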
CD11b adhes inh = blocks human CD11b/CD18 adhesion to fibrinogen. AID 1497. K562 CD11b/CD18 adhesion to fibrinogen, ATPlite luminescence; Mn2+ added to activate the integrin. hit rate 0.54% among 93,000. inhibition, % at 10 µM;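 active = primary inhibition of 50% or more at 10 µM, then 40% or more on retest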
Pyk2 oligo antag = blocks oligomerization of human Pyk2 in cells. Q14289. Q293 cells, Pyk2 FERM NanoBiT luminescence; stronger effect = lower value. z-score (the deposit names both 25 µM and 10 µM). hit rate 0.83% among 99,000. AID 1347419;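 active = Z-score of -3 or lower, scaled per plate to the spread of control and sample wells; inactive = z-score above -3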;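 also: negative z-score means lost luminescence so less FERM oligomerization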
CD11b adhes enh = enhancers of human CD11b/CD18 binding to fibrinogen; P05107+P11215; K562 CD11b/CD18 adhesion to fibrinogen, ATPlite luminescence; activation, % at 10 µM; hit rate 0.07% among 93,000;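 active = 10 µM primary screen giving 50% or more activity, confirmed by 40% or more on retest at that dose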
D1 mod = D1 dopamine receptor (human) allosteric modulation | P21728 | HEK293 D1, CRE-luciferase, dopamine EC30 potentiation; actives deviate in either direction | B-score at 10 µM | hit rate 5.9% among 58,000 | AID 641;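 active = luminescence count or its row- and column-corrected plate score outside the 99.7% band of the plate's sample wells, on either side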
Target sequence (P21728 whole entry, looked up): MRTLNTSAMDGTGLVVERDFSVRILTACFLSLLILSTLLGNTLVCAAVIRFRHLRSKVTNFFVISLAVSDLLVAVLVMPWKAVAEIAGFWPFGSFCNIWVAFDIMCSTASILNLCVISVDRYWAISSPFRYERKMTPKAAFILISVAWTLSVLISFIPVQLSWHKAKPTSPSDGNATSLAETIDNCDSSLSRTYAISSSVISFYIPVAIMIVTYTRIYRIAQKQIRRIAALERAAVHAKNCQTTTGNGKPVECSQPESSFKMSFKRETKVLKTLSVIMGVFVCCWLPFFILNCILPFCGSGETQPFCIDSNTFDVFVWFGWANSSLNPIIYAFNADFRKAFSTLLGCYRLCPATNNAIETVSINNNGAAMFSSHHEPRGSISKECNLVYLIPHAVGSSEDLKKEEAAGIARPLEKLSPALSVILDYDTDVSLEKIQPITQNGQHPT
FAK inh conf = confirmation of human focal adhesion kinase (FAK) inhibitors. shares compounds with FAK inh. FAK kinase biochemical inhibition assay. inhibition, % at 7 µM. hit rate 28% among 750. AID 794
* hit, by the source's call; · = no result given. Shown is part of a subset that was picked to be rich in hits. Rule as the data show it, unless noted: active = inhibition above about 19%; inactive = the rest.

SMILES	FAK inh	DAT uptake mod	CD11b adhes inh	Pyk2 oligo antag	CD11b adhes enh	D1 mod	FAK inh conf
Cc1nn(CC(=O)Nc2ccc3c(c2)oc2ccccc23)c(=O)c2ccccc12	29*	·	-3	-0.96	-2	-0.44	16
CC1=CC(=C2C(=O)c3ccccc3C2=O)C=C(C)N1Cc1ccco1	24*	·	0	·	-2	-1.3	5
COc1cccc2cc(/C(C)=N/Nc3nc(-c4cc(C)ccc4C)cs3)c(=O)oc12	1	0.77	-5	0.49	80	·	·
CC(Sc1nc(NCc2ccccc2)nc(N(C)C)n1)C(=O)Nc1ccccc1 (configuration not stated)	22*	-0.63	5	-1.8	2	·	10
CCOc1ccc2nc(NC(=O)C3CCN(S(=O)(=O)c4cnc[nH]4)CC3)sc2c1	5	1.2	0	·	-1	0.55	·
O=C(NCC1COc2ccccc2O1)C1CCCN(S(=O)(=O)c2cnc[nH]2)C1 (configuration not stated)	·	-0.087	0	·	-5	0.068	·
NC(=S)NNC(=O)c1ccccc1	-2	-0.00038	·	1	·	·	·
Cc1ccc(Cn2c(=N)c(C(=O)NCc3ccco3)cc3c(=O)n4ccccc4nc32)cc1	40*	·	·	0.35	·	-1.3	4
CC(C)(C)c1nc2ccccc2c2nnc(SCC(=O)Nc3nc4ccccc4s3)n12	23*	0.0013	·	-0.57	·	·	6
Nc1c(C(=O)Nc2ccccc2)sc2nc(-c3ccco3)ccc12	26*	0.1	-3	0.84	1	-0.46	-3
CCOc1ccc(/C=C\C(C)=N\O)cc1	20*	1.2	·	-0.76	·	-0.53	8
CCc1ccc(NS(=O)(=O)c2cccs2)cc1	-1	-0.13	25	-0.3	-2	0.9	·
CCOc1ccc(N2C(=O)CN=C2Nc2ccccc2F)cc1	-3	1.4	12	0.2	5	·	·
CCn1nc(NC(=O)c2ccncc2)c2cc3cccc(C)c3nc21	9	0.018	6	-0.89	-2	0.66	·
O=C(COC(=O)Cc1cccs1)Nc1ccccc1	3	0.65	-3	0.39	0	-0.16	·
CCc1nc(SCC(=O)c2ccc3c(c2)OCCO3)c2ccccc2n1	22*	·	22	0.14	3	·	8
O=C(NNc1ccc(C2CCCCC2)cc1)C(O)(c1ccccc1)c1cccs1 (configuration not stated)	3	0.94	·	-0.82	·	·	·
COC(=O)C1=C(C)NC2=C(C(=O)CC(c3cccs3)C2)C1c1ccsc1 (configuration not stated)	22*	-0.3	2	-2.1	2	-2.6	21*
CCN1CCCC1CNc1ncnc2c1[nH]c1ccc(Cl)cc12 (configuration not stated)	21*	-1.9	13	1.1	-5	-3.3	2
COC(=O)[C@@H]1C[C@H]1[C@@H](NC(=O)c1ccccc1)c1ccccc1	·	-0.74	·	·	·	·	·
CCOC(=O)c1cccc2c1-c1ccccc1/C2=N/O	49*	0.46	18	-2.4	13	0.23	26*
Cc1cc(C)n(-c2nncc(-c3ccccc3)n2)n1	·	0.94	-12	1.9	1	-0.018	·
CSc1nc2ccc3nc(NC(=O)c4cccs4)sc3c2s1	40*	-0.26	15	-0.2	14	-1.5	26*
COc1ccc(NC(=O)COC(=O)CCCc2c[nH]c3ccccc23)cc1OC	-1	0.0036	-3	1.2	26	·	·
Cc1c(C(=O)OCC2CCCO2)[nH]c2c1C(=O)CC(c1ccco1)C2 (configuration not stated)	26*	-0.021	27	0	2	-1.1	4
SMILES	FAK inh	DAT uptake mod	CD11b adhes inh	Pyk2 oligo antag	CD11b adhes enh	D1 mod	FAK inh conf
CCCCn1c(NC(=O)c2ccccc2)c(C#N)c2nc3ccccc3nc21	42*	·	99*	-2.4	-10	-1.3	1
CCN(CC)c1ncnc2ccc(Br)cc12	45*	-0.74	·	-0.6	·	·	18
CC(=O)Nc1ccc2[nH]c(C)cc(=O)c2c1	81*	0.13	-65	-0.19	8	·	6
CCOc1ccc(C(=O)N2CCCCCC2)cc1	2	0.56	-36	0	2	·	·
COc1ccc(OC)c(NS(=O)(=O)Cc2ccccc2)c1	46*	·	-13	·	52	·	32*
CCOC(=O)c1cnc2ccc(OC)cc2c1Nc1ccc2c(c1)OCCO2	24*	-0.13	8	-4*	1	·	11
O=C(NCC(=O)N(c1ccccc1)C(C(=O)NCC1CCCO1)c1ccccc1)c1ccco1 (configuration not stated)	6	-1.1	0	-0.46	7	-0.81	·
CSc1ccc(/C=C(\C#N)C(=O)Nc2cccc(C)c2)cc1	·	·	5	·	39	·	·
CC(C)(C)c1nc(SCC(=O)Nc2ccc(N3CCOCC3)cc2)c2ccccc2n1	32*	0.3	·	-0.06	·	·	15
C[C@H](CS)C(=O)N1CCC[C@H]1C(=O)O	·	-0.92	·	·	·	0.0089	·
O=C(CSc1nnnn1-c1ccc2c(c1)OCCO2)Nc1nc2c(s1)CCCC2	29*	-0.58	-17	-2	1	0.29	9
CC(=O)Nc1nc2nc(-c3ccccc3)cc(-c3ccccc3)n2n1	7	-0.34	19	-1.4	-7	·	·
CC(=O)N1CCc2cc(S(=O)(=O)NCCC(=O)N3CCN(c4ccccn4)CC3)ccc21	32*	-0.95	-13	-0.05	2	-1.1	1
Cc1ccc(-c2onc3ccc(C=O)cc23)cc1	22*	-0.16	-15	-0.48	2	·	30*
CCOC(=O)c1cnc2ccc(C(=O)OC)cc2c1Nc1ccc2c(c1)OCCO2	36*	-0.88	·	-1.5	·	·	11
CCCCC(=O)Nc1sc2c(c1C(N)=O)CCC2	20*	1.6	-26	-0.51	1	1.6	12
COCCn1c(SCC(=O)NCc2ccco2)nnc1-c1c[nH]c2ccccc12	40*	0.6	-17	·	2	·	1
CC(C)(C)c1nc(SCC(=O)Nc2ccc3c(c2)OCCO3)c2ccccc2n1	19*	-1.5	·	-2.5	·	·	8
COc1ccc(CCn2c(-c3ccco3)nc3oc4ccccc4c(=O)c3c2=O)cc1	·	·	·	·	·	-2	·
Cc1ccc(S(=O)(=O)N2CCN(C(=O)COc3ccc(-c4nnco4)cc3)CC2)cc1	-4	0.0027	-18	1.3	-1	-1	·
O=C(COc1ccc(/C=N/NC(=O)c2cc3ccccc3o2)cc1Cl)Nc1ccccc1	40*	-0.66	21	0.47	34	·	36*
CCC(=O)Nc1ccc(S(=O)(=O)Nc2cc(C)on2)cc1	34*	0.26	-2	-0.5	3	·	0
CC1CCCN(Cc2cccc(Oc3ccccc3)c2)C1 (configuration not stated)	-6	-0.3	·	0.09	·	·	·

Screening results: PubChem, several laboratories
